In PubChem BioAssay (NCI):
About 83,000 compounds went through this panel and 20% of them were active in at least one assay; those are over-represented in the sample as a whole.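 Treatment: one concentration, 48 hours, 96-well format. Scoring: percent growth, with anything below 10 considered active.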 Values without a mark were called inactive. The source made the active and inactive calls.

What was measured:
Experiment in all cases: NCI-60 one-dose screen, 48 h (100 = growth as untreated, 0 = no growth, -100 = all killed)
Conditions in all cases: 10 µM
DU-145 prostate = test system: DU-145 prostate
K-562 leukemia = test system: K-562 leukemia
MALME-3M melanoma = test system: MALME-3M melanoma
MDA-MB-231 breast = test system: MDA-MB-231 breast
SF-268 CNS = test system: SF-268 CNS
SF-295 CNS = test system: SF-295 CNS
SF-539 CNS = test system: SF-539 CNS
UACC-257 melanoma = test system: UACC-257 melanoma
M14 melanoma = test system: M14 melanoma
HCT-15 colon = test system: HCT-15 colon
HT29 colon = test system: HT29 colon
SNB-75 CNS = test system: SNB-75 CNS
U251 CNS = test system: U251 CNS
PC-3 prostate = test system: PC-3 prostate
SK-MEL-5 melanoma = test system: SK-MEL-5 melanoma
UACC-62 melanoma = test system: UACC-62 melanoma
LOX IMVI melanoma = test system: LOX IMVI melanoma
SK-MEL-28 melanoma = test system: SK-MEL-28 melanoma
SNB-19 CNS = test system: SNB-19 CNS

Structure (SMILES)	growth (DU-145 prostate)	growth (K-562 leukemia)	growth (MALME-3M melanoma)	growth (MDA-MB-231 breast)	growth (SF-268 CNS)	growth (SF-295 CNS)	growth (SF-539 CNS)	growth (UACC-257 melanoma)	growth (M14 melanoma)	growth (HCT-15 colon)	growth (HT29 colon)	growth (SNB-75 CNS)	growth (U251 CNS)	growth (PC-3 prostate)	growth (SK-MEL-5 melanoma)	growth (UACC-62 melanoma)	growth (LOX IMVI melanoma)	growth (SK-MEL-28 melanoma)	growth (SNB-19 CNS)
Cc1ccc(-c2ccc(SCC(=O)Nc3ccc(S(N)(=O)=O)cc3Br)nn2)cc1	21.5%	72.4%	29%	1.3% (active)	45.9%	21.6%	13.3%	77.9%	69.5%	9.74% (active)	11.4%	68%	-45.8% (active)	18.4%	68.4%	60%	-66.4% (active)	60.9%	
O=S(=O)(Nc1ncccn1)c1ccc(-n2c(-c3ccccc3)nc(-c3ccccc3)c2-c2ccccc2)cc1	101%	92.6%	111%	87.7%	85%	65.9%	83.4%	118%	102%	80.7%	105%	77.2%		67.8%	76.1%	83.7%	85.7%		82.3%
COc1cc(C2CC(c3ccc(C)cc3)=Nc3c(N)nc(N)nc3N2)ccc1Oc1nc(Nc2ccc(F)cc2)nc(N(C)C)n1 (centres undefined)	53.7%	19.8%	64.8%	38.7%	54.7%	68.8%	72.9%	76.7%	67.5%	14.9%	9.46% (active)	104%		45.6%	-100% (active)	77.7%		88.3%	66.7%
CC[C@]12C=CCN3CC[C@@]4(c5cc(C#CCNc6ccc(C)c(Nc7nccc(-c8cccnc8)n7)c6)c(OC)cc5N(C)[C@H]4[C@@](O)(C(=O)OC)[C@@H]1OC(C)=O)C32 (some centres undefined)	59.7%	35.1%	61.1%	39.6%	57.9%	39.5%	8.99% (active)	70.2%	45.1%	25.9%	25.8%	77.7%		37.5%	32.1%	69.4%	38.6%		48.1%
Cn1cc(/C=N/Nc2cccc(Cl)n2)c2ccccc21	72.5%	20.2%	70.7%	51.6%	56%	73.5%	64.6%	88.8%	55.4%	28.2%	44.1%	70.7%	56.2%	58.4%	71.7%	67.7%	50.1%	104%	
CC1=C(c2cc(-c3ccc(Cl)cc3)c(C#N)c(N)n2)C(c2ccccc2)NC(=S)N1 (centres undefined)	51.3%	36.9%	4.96% (active)	51.9%	51%	78.1%	39.9%	77.7%	49.8%	10.9%	24.7%	36.5%		49.8%	58.1%	62.7%	-49.2% (active)	57.7%	75.4%
O=C(CSc1nnc(-c2c[nH]c3ccccc23)n1-c1ccccc1)c1ccc(Br)cc1	58.5%	82%	71%	66%	49.1%	33.7%	62%	52.6%	51%	44%	57.4%	38.8%		46.2%	17.2%	35.2%	41.8%	34.9%	70.2%
CN1CCc2c(sc3ncnc(N/N=C/c4cn(-c5ccccc5)nc4-c4ccc(Cl)cc4)c23)C1	31.4%	9.51% (active)	17.8%	4.63% (active)	30.7%	21.6%	7.13% (active)	8.67% (active)	16.6%	7.13% (active)	5.95% (active)	74.1%	18.2%	55.2%	30.7%	9.22% (active)		45%	
N#Cc1ccc(-c2nn(-c3ccc(C(=O)O)cc3)cc2CNc2ccc(Oc3ccccc3)cc2)cc1	65.4%	42.7%	93.9%	72.5%	50.1%	49.3%	38.9%	56.1%	34.9%	49.7%	34.4%	101%	33.9%	29.5%	70%	21.9%	24.1%	21.3%	
CN1C(=O)N(C)C2SC(N/N=C/c3ccccc3)=NC21 (centres undefined)	97.1%	19.2%	61.6%	56.5%	82.9%	66.6%	64.5%	90.5%	48.4%	30.1%	38.5%	60.7%	60.4%	84.7%	68.4%	42.5%	63.4%	75.5%	
CN(C)c1nc(NCCNS(=O)(=O)c2ccc(C(=O)/C=C/c3ccccc3)cc2)nc(Nc2ccc(F)cc2)n1	26.3%	10.8%	36.5%	17.7%	32.4%	23.1%	26.7%	54.8%	5.05% (active)	-67.2% (active)	-59.8% (active)	87.3%		16.4%	30.2%	26.5%	-100% (active)	31.4%	41.7%
CC(=O)Nc1ccc(-c2cn(-c3cccc(C(=O)Nc4ccc(F)c(C(F)(F)F)c4)c3)nn2)cn1	42.5%	10.9%	2.13% (active)	-4.26% (active)	68.8%	29.4%	22.7%	90.4%	62.6%	20.7%	6.65% (active)	119%	-47.8% (active)	43.1%	86.1%	55.9%	8.57% (active)	60.3%	
O=C(NCCCCCCCCCC[P+](c1ccccc1)(c1ccccc1)c1ccccc1)c1ccc(-n2nc(-c3ccccc3O)nc2-c2ccccc2O)cc1	-45.8% (active)	6.35% (active)	-94% (active)	-73.6% (active)	-28.8% (active)	-90.4% (active)	-95.9% (active)	-71.5% (active)	-84.9% (active)	-90.4% (active)	-72.9% (active)	-27.1% (active)		-48.3% (active)	-100% (active)	-88.9% (active)	-96.9% (active)	-93.8% (active)	-93.9% (active)
O/N=C(\CSc1nnc(-c2c[nH]c3ccccc23)n1-c1ccccc1)c1ccc(Br)cc1	-88.5% (active)	-11.1% (active)	-10.2% (active)	-84.2% (active)	-55.6% (active)	-15% (active)	-64.9% (active)	-8.6% (active)	-67.7% (active)	-92.8% (active)	-76.9% (active)	-19.9% (active)	9.73% (active)	-64.4% (active)	-24.5% (active)	-90.5% (active)	-87.4% (active)	-26.3% (active)	
COc1cccc2nc(Nc3cccc(NC(=O)c4ccc(CN5CCCN(C)CC5)c(C(F)(F)F)c4)c3)ccc12	-83.4% (active)	5.93% (active)	-96.3% (active)	-99.1% (active)	-50.3% (active)	-97.7% (active)	-100% (active)	-86% (active)	-90.5% (active)	-100% (active)	-72% (active)	-84.5% (active)	-55.6% (active)	-69.8% (active)	-96.9% (active)	-74.1% (active)	-98.8% (active)	-100% (active)	
O=C(CNc1nc(-c2ccccc2)cs1)Nc1ccccc1	14.1%	5.68% (active)	-61% (active)	-30.7% (active)	8.59% (active)	-1.92% (active)	-93.7% (active)	-14.3% (active)	-73.8% (active)	-70.6% (active)	-53.9% (active)	29.2%		12.3%	-99.5% (active)	-90.1% (active)	-90.1% (active)	-60.1% (active)	-68.4% (active)
